Inconclusive results are not listed. The source made the active and inactive calls. The call rests on the fitted dose curve; in most records, active means well fitted cell-killing curve with a large enough effect in the repeat runs; inconclusive means weak or mixed curves, or effect the other way; inactive means flat fitted curve, though single readings scatter.
assay: qHTS RealTime-Glo MT Cell Viability Assay in HepG2 cells - 40 hour (AID 1224870); conditions: RealTime-Glo luminescence; series mostly up to 76.8 µM; activity change, negative = cytotoxic: at the top concentration; further: nearly all actives have a fitted effect of over 50% in size
Excerpt: National Center for Advancing Translational Sciences [NCATS]
NIH Chemical Genomics Center [NCGC]
U.S. Environmental Protection Agency [EPA]
National Institutes of Environmental Health Sciences [NIEHS]
National Toxicology Program [NTP]
U.S. Food and Drug Administration [FDA]
Measure of cell viability is critical in the cell-base assay. Analysis of cell viability is necessary for the characterization of cell responses to cytotoxic drugs and environmental stress. A RealTime-Glo MT Cell Viability Assay to monitor cell viability in real time of continues cell culture during 40 hours of compound treatment was used to screen Tox21 10K library compounds in HepG2 cells. The RealTime-Glo MT Cell Viability Assay is a nonlytic, homogeneous, bioluminescent method to measure cell viability in real time using a simple, plate-based method. The assay involves adding NanoLuc luciferase and a cell-permeant prosubstrate to cells in culture. Viable cells reduce the proprietary prosubstrate to generate a substrate for NanoLuc luciferase. This substrate diffuses from cells into the surrounding culture medium, where it is rapidly used by the NanoLuc Enzyme to produce a luminescent signal. The signal correlates with the number of viable cells, making the assay well suited for cytotoxicity studies.
Tox21 Assay Protocol Summary:
The mixture of HepG2 cell suspension and reagents were dispensed at 600cells/6 ul/well in 1536-well tissue culture treated black solid bottom plates using a Multidrop dispenser. After the assay plates were incubated at a 37 C/5% CO2 incubator for 5 hours, 23 nL of compounds dissolved in DMSO, positive and negative controls was transferred to the assay plate by a pintool work station. The plates were incubated at 37 C for 40 hours. The luminescence intensity were measured at 0h, 8h, 16h, 24h, 32h and 40h time points using ViewLux plate reader during compound treatment.
On the % scale 0 is the no-effect control and ±100 the full control effect.

Structure (SMILES) | activity change, negative = cytotoxic
Cc1c(N)cccc1Cl | -1.93% (inactive)
CN(C)C(C)(C)CO | 1.82% (inactive)
CC(C)NCC(O)c1ccc2ccccc2c1 (stereo not given) | 1.7% [at 35.3 µM] (inactive)
CC(C)=CCC[C@@](C)(O)[C@H]1CC=C(C)CC1 | -0.0307% [at 35.3 µM] (inactive)
O=C(O)c1cc2ccccc2nc1C(=O)O | -1.16% (inactive)
CCC(=O)CC | 2.12% (inactive)
OCC1(CO)COCOC1 | 0.539% (inactive)
CCOc1cccc(N)c1 | 3.7% (inactive)
O=C(Cn1ccnc1[N+](=O)[O-])NCc1ccccc1 | 2.2% [at 35.3 µM] (inactive)
OCC(O)CN1CCN(c2ccccc2)CC1 (stereo not given) | -0.151% [at 35.3 µM] (inactive)
Cc1ccccc1C(N)=O | 0.194% (inactive)
O=C(O)CONC(=O)c1ccccc1 | 0.713% (inactive)
COc1cc(/C=C/C(N)=O)cc(OC)c1OC | 3.66% [at 35.3 µM] (inactive)
CN1CCOC(c2ccccc2)c2ccccc2C1 (stereo not given) | 2.35% [at 35.3 µM] (inactive)
Cc1cc(C)c(C(=O)O)c(C)c1 | -3.09% (inactive)
CCCCCCCCCCCCCCCCCCOCCO | -6.69% [at 15.8 µM] (inactive)
O=C(CN1CCNCC1)NC1CCCCC1 | -3.54% [at 35.3 µM] (inactive)
N[C@@H](Cc1ccc(O)cc1)C(=O)O | 1.47% [at 6.97 µM] (inactive)
CCC(C)OC(C)CC (stereo not given) | -3.92% (inactive)
COC(=O)/C=C\C(=O)O | -2.59% (inactive)

Structure (SMILES) | activity change, negative = cytotoxic
CC(C)CO | 2.55% (inactive)
CCCc1ccc(O)cc1 | 1.72% (inactive)
CC(C)OC(=O)CCC(=O)OC(C)C | 0.358% (inactive)
Cc1ccnc(N)c1 | 0.494% (inactive)
CSc1cnccn1 | -0.592% (inactive)
CC(=O)OCC(=O)Nc1cc(C#N)cc(NC(=O)COC(C)=O)c1Cl | 0.225% [at 35.3 µM] (inactive)
CC(C)c1ccc(C=O)cc1 | 3.41% (inactive)
CCCCCCCCCCCCCCCCCC#N | 9.85% (inactive)
CCCSSCCC | 0.203% (inactive)
O=C=NCC1CCCC(CN=C=O)C1 (stereo not given) | -1.7% (inactive)
CC(C)C1OCCN1CCOC(=O)NCCCCCCNC(=O)OCCN1CCOC1C(C)C (stereo not given) | -4.47% (inactive)
CC(=O)CC(=O)Nc1ccc(C)cc1C | 1.28% (inactive)
C/C(=C1\CCOC(=O)S1)N(C=O)Cc1cnc(C)nc1N | -1.23% [at 35.3 µM] (inactive)
N#Cc1ccccc1O | 2.18% (inactive)
O/N=C/C=N/O | 0.48% (inactive)
CC1CCc2c(N3CCC(O)CC3)c(F)cc3c(=O)c(C(=O)O)cn1c23 (stereo not given) | 1.5% [at 35.3 µM] (inactive)
CC(=O)O[Si](C)(OC(C)=O)OC(C)=O | 0.742% (inactive)
CCCCOC(=O)C(C)O (stereo not given) | 3.12% (inactive)
N#Cc1cscn1 | 0.227% (inactive)
N#CCC(=O)NN | -0.815% [at 35.3 µM] (inactive)

— PubChem BioAssay (Tox21)
